The structures appear in SMILES notation. Where “and” joins values, the source holds several entries; their conditions need not be identical. Equal entries are not always repeated. Records with an inconclusive call do not appear. Calls of active or inactive are those of the source. Unless noted, the limit is not given here; nearly all actives have AC50 up to about 26 µM.

The text below walks through data of PubChem BioAssay.

Assay [1] in a line: viability loss in pontine glioma line – cell-based, SU-DIPG-XXV, MIPE5.0, CellTiter-Glo, qHTS, dose response (AID 1347065).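 Also: cells exposed to compound for 48 hours before ATP readout.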 As to conditions: CellTiter-Glo ATP luminescence.
A short description of assay [2]: growth inhibition of DIPG cells – cell-based, MIPE4.0 library, CellTiter-Glo luminescence, qHTS (AID 1347066; cut-off not given, nearly all actives have AC50 up to about 30 µM;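 also: cells exposed to compound for 48 hours before readout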). The settings on record: SU-DIPG-VI viability, CellTiter-Glo ATP luminescence. In general terms: ATP-based viability assays read luminescence as a measure of living cells.
The nature of assay [3]: JHH-DIPG-1 glioma cell viability, MIPE5.0 library, CellTiter-Glo luminescence, qHTS (AID 1347067).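 Also: cells exposed to compound for 48 hours before readout.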 As to conditions: JHH-DIPG-1 glioma viability, CellTiter-Glo ATP luminescence.
Assay [4] is described as follows: growth inhibition of DIPG cells – cell-based, MIPE5.0 library, qHTS (AID 1347068; cut-off not given, nearly all actives have IC50 up to about 30 µM;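 as to IC50: cells exposed to compound for 48 hours before viability readout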). As to conditions: SU-DIPG-XXV viability.
A short description of assay [5]: viability loss with induced miR-34 in A549 – imaging, A549 dox-inducible miR-34, nuclei and caspase counts, primary screen (AID 1347080;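 active = compounds whose cell count with miR-34 switched on is under 0.7 times the count with it off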). As to conditions: A549 miR-34 inducible, Hoechst nuclei count, 48 h.
Assay [6] is described as follows: MELAS cybrid and Rieske KO viability enhancers – cell-based, MELAS cybrids, Rieske KO mouse fibroblasts, CellTiter-Glo, primary screen (AID 1508586;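 active = mean z-score across replicates of 1.96 or higher in either the MELAS or the Rieske mutant cell line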;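 also: z relative to plate mean and SD of compound and empty wells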). As to conditions: low glucose.
The nature of assay [7]: compounds altering HSF1 focus formation in cells – imaging, Selleck Cancer Library (AID 1347162; in the data active = plate-normalised HSF1 focus index below about 0.46). The settings on record: human cells, HSF1 nuclear foci imaging, at 10 µM; SSMD: measured here: HSF1 foci SSMD mean; cell count: measured here: cell number; plate-normalised HSF1 focus index: stronger effect = lower value.
Assay [8] is described as follows: blockers of cellular phospholipid synthesis – cell-based, LOPAC library, screen 4, primary screen (AID 1347384; call rule not given here). As to conditions: animal cells, phospholipid biosynthesis inhibition screen; at 10 µM.
Setting [9] is: stronger effect = lower value, cell number ratio, induced over uninduced.
Setting [10] is: measured here: relative caspase fold change +Dox/-Dox.
Setting [11] is: measured here: total cells with miR-34 induction, stronger effect = lower value.
Where [12] appears, read: measured here: total cells without miR-34 induction.
Setting [13] is: MELAS cybrid survival, CellTiter-Glo 48 h, stronger effect = higher value.
Setting [14] is: Rieske KO mouse fibroblast survival, CellTiter-Glo 72 h.

On to `CN(C)CCc1c[nH]c2ccc(CS(=O)(=O)N3CCCC3)cc12`, for which the outcome in assay [1], in assay [2], in assay [3] and in assay [4] was inactive. Moreover, the fold change in assay [5] (setting [9]) is 0.94 (inactive); in assay [5] (setting [10]), 1.05. Besides, the cell count stood at 7180 in assay [5] (setting [11]) and 7640 in assay [5] (setting [12]). Also, the z-score in assay [6] (setting [13]) was -0.0807 (inactive); in assay [6] (setting [14]) it was -0.352.
Regarding `COc1ccc2nc(S(=O)Cc3ncc(C)c(OC)c3C)[nH]c2c1` (stereo not drawn), the compound was classed as inactive in assay [1], in assay [2], in assay [3] and in assay [4].
With `O=C(O)CSCC(=O)NC1CCSC1=O` (stereo not drawn), the compound was called inactive in assay [1], in assay [2], in assay [3] and in assay [4]. Besides, the fold change was 0.961 (inactive) and 0.85 (inactive) in assay [5] (setting [9]); 0.755 and 1.41 in assay [5] (setting [10]). Moreover, the cell count in assay [5] (setting [11]) is 8260 and 8130; in assay [5] (setting [12]) it was 8600 and 9570. Further, the z-score in assay [6] (setting [13]) is -0.199 (inactive); in assay [6] (setting [14]) it was 0.356.
For orientation: AC50 means the concentration at which the activity in the assay is half-maximal. In general, IC50 refers to the concentration that inhibits the measured activity by half. For `CC(=O)[C@]1(O)Cc2c(O)c3c(c(O)c2[C@@H](O[C@H]2C[C@H](N)[C@H](O)[C@H](C)O2)C1)C(=O)c1ccccc1C3=O`, the AC50 in assay [1] was 5.25 µM (active); in assay [2] it was 13.2 µM (active); in assay [3], 4.68 µM (active). In assay [4], the IC50 was 23.5 µM (active). The fold change in assay [5] (setting [9]) was 1.18 (inactive) and 1.09 (inactive); in assay [5] (setting [10]) it was 0.974 and 1.09. Also, the cell count in assay [5] (setting [11]) was 743 and 2700; in assay [5] (setting [12]), 630 and 2460; in assay [7], 5180. In assay [7], this compound registered an SSMD of -18.6. Also, the plate-normalised HSF1 focus index in assay [7] was 0.0445 (active). Moreover, in assay [8], the outcome was inactive. For the same compound, the z-score in assay [6] (setting [13]) was 2.62 (active); in assay [6] (setting [14]), -0.996.
For the compound `O=C(O)c1cn(-c2ccc(F)cc2)c2cc(N3CCNCC3)c(F)cc2c1=O`, the compound was classed as inactive in assay [1], in assay [2], in assay [3] and in assay [4]. The fold change in assay [5] (setting [9]) is 0.867 (inactive) and 0.86 (inactive); in assay [5] (setting [10]), 3.37 and 1.06. Further, the cell count in assay [5] (setting [11]) was 11600 and 8760; in assay [5] (setting [12]), 13400 and 10200. In addition, the z-score in assay [6] (setting [13]) was 0.702 (inactive) and 0.944 (inactive); in assay [6] (setting [14]), 0.262 and 0.886.
Regarding `Cn1c(=O)c2c(ncn2CC(O)CO)n(C)c1=O` (stereo not drawn), the compound was classed as inactive in assay [1], in assay [2], in assay [3] and in assay [4]. Moreover, the fold change in assay [5] (setting [9]) was 0.891 (inactive) and 0.954 (inactive) and 0.903 (inactive); in assay [5] (setting [10]), 1.59 and 0.805 and 1.72. In addition, the cell count in assay [5] (setting [11]) was 9080 and 7480 and 11300; in assay [5] (setting [12]), 10200 and 7830 and 12600. Further, the z-score is -0.421 (inactive) and 0.782 (inactive) in assay [6] (setting [13]); 0.428 and -0.0518 in assay [6] (setting [14]).
With `CCCN[C@H]1CCc2nc(N)sc2C1`, the compound was called inactive in assay [1], in assay [2], in assay [3], in assay [4] and in assay [8]. Moreover, the fold change in assay [5] (setting [9]) is 0.926 (inactive) and 0.917 (inactive); in assay [5] (setting [10]) it was 0.996 and 1.3. Also, the cell count is 7940 and 9730 in assay [5] (setting [11]); 8570 and 10600 in assay [5] (setting [12]). Moreover, the z-score is 0.752 (inactive) and 0.407 (inactive) in assay [6] (setting [13]); 0.13 and -0.361 in assay [6] (setting [14]).
Regarding `O=c1oc2c(O)c(O)cc3c(=O)oc4c(O)c(O)cc1c4c23`, the compound was classed as inactive in assay [1], in assay [2], in assay [3] and in assay [4].
Consider `Cc1cc2cc3c(C)cc(=O)oc3c(C)c2o1`, for which the call in assay [1], in assay [2], in assay [3] and in assay [4] was inactive. Moreover, the fold change in assay [5] (setting [9]) was 0.952 (inactive) and 0.881 (inactive); in assay [5] (setting [10]), 1.2 and 2.5. The cell count in assay [5] (setting [11]) is 9030 and 10900; in assay [5] (setting [12]), 9480 and 12400. For the same compound, the z-score in assay [6] (setting [13]) was -0.707 (inactive); in assay [6] (setting [14]), -0.528.
